The subject of test [1] is Jurkat. The test can be described thus: mean cell size (FSC-A) relative to DMSO control (fraction of control); higher = larger cells. The conditions noted are these: 48 h. In short, it runs like this:
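Jurkat cells at 600 cells/µl were incubated for 1 h and then treated for 48h with the Enzo Screen-Well FDA Approved Drug Library v2.0 at 25µM, with DMSO at 0.9% (v/v) final. Compounds that reduced counts below 20% of controls were retested in 10-fold dilutions down to 25nM. Cell count and mean cell size, taken as forward scatter area, were measured by flow cytometry relative to solvent-only controls. Each plate carried 6-12 controls, and values are means of 3 biological replicates.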

For test [2], the system named is Jurkat. The test can be described thus: cell count relative to DMSO control (fraction of control); higher = more cells (less growth inhibition). The note with it: 48 h.

Structures can show the parent of a compound that is named as a salt. ± gives the standard deviation.

With `CC(=O)[C@]1(O)Cc2c(O)c3c(c(O)c2[C@@H](O[C@H]2C[C@H](N)[C@H](O)[C@H](C)O2)C1)C(=O)c1ccccc1C3=O` [Idarubicin·HCl] (concentration: 25 nM), the mean cell size in test [1] came to 1.01 ± 0.047. The same compound showed a cell count in test [2] of 0.622 ± 0.11.
In test [1], `COc1cccc2c1C(=O)c1c(O)c3c(c(O)c1C2=O)C[C@@](O)(C(=O)CO)C[C@@H]3O[C@H]1C[C@H](N)[C@@H](O)[C@H](C)O1` [Epirubicin·HCl] (concentration: 250 nM) showed a mean cell size of 1.42 ± 0.022. In test [2], this compound gave a cell count of 0.206 ± 0.052.
For `NNc1nncc2ccccc12` [Hydralazine·HCl] (concentration: 25 µM), in that order: 0.98 ± 0.075 and 0.537 ± 0.045.
`CCCSc1ccc2[nH]c(NC(=O)OC)nc2c1` [Albendazole] (concentration: 2.5 µM): the mean cell size in test [1] worked out at 1.32 ± 0.11. For the same compound, in test [2], the cell count stood at 0.209 ± 0.012.
`CO/N=C(\C(=O)N[C@@H]1C(=O)N2C(C(=O)O)=CCS[C@H]12)c1csc(N)n1` [Ceftizoxim·Na] (concentration: 25 µM): in test [1], the mean cell size turned out to be 0.95 ± 0.016. The same compound came in with a cell count in test [2] of 1.09 ± 0.073.
`CC[C@H](C)[C@H](N)C1=N[C@H](C(=O)N[C@@H](CC(C)C)C(=O)N[C@H](CCC(=O)O)C(=O)N[C@H](C(=O)N[C@H]2CCCCNC(=O)[C@H](CC(N)=O)NC(=O)[C@@H](CC(=O)O)NC(=O)[C@H](Cc3cnc[nH]3)NC(=O)[C@@H](Cc3ccccc3)NC(=O)[C@H]([C@@H](C)CC)NC(=O)[C@@H](CCCN)NC2=O)[C@@H](C)CC)CS1` [Bacitracin] (concentration: 25 µM) came in with a mean cell size in test [1] of 0.977 ± 0.038. The cell count in test [2] was 0.476 ± 0.09.
For `CN(C)CC/C=C1/c2ccccc2COc2ccc(CC(=O)O)cc21` [Olopatadine] (concentration: 25 µM), in that order: 0.976 ± 0.029 and 0.929 ± 0.1.
The compound `CCOC(=O)[C@H](CCc1ccccc1)N[C@@H](C)C(=O)N1[C@H](C(=O)O)C[C@H]2CCCC[C@@H]21` [Trandolapril] (concentration: 25 µM) showed a mean cell size in test [1] of 0.973 ± 0.044. In test [2], this compound yielded a cell count of 0.924 ± 0.12.
Consider `CC(=O)Nc1ccc(O)cc1` [Acetaminophen] (concentration: 25 µM), for which the mean cell size in test [1] was found to be 1.03 ± 0.037. The compound also came in with a cell count in test [2] of 0.891 ± 0.031.
Taken in the same sequence, the figures for `C[C@H]1C[C@@H]2[C@H]([C@@H](O)C[C@@]3(C)[C@H]2CC[C@]3(O)C(=O)CO)[C@@]2(C)C=CC(=O)C=C12` [Methylprednisolone] (concentration: 25 µM) were 0.908 ± 0.013 and 0.873 ± 0.025.
Consider `Nc1nc(=O)[nH]cc1F` [Flucytosine] (concentration: 25 µM), for which the mean cell size in test [1] worked out at 0.997 ± 0.035. The same compound displayed a cell count in test [2] of 0.919 ± 0.025.
For `CC(CCc1ccccc1)NCC(O)c1ccc(O)c(C(N)=O)c1` (stereo not drawn) [Labetalol·HCl] (concentration: 25 µM), in that order: 0.928 ± 0.049 and 0.821 ± 0.1.
For `CCCCC(=O)N(Cc1ccc(-c2ccccc2-c2nnn[nH]2)cc1)[C@H](C(=O)O)C(C)C` [Valsartan] (concentration: 25 µM), in that order: 0.9682 ± 0.0072 and 0.976 ± 0.11.
Taken in the same sequence, the figures for `CN(C)CCC[C@@]1(c2ccc(F)cc2)OCc2cc(C#N)ccc21` [Escitalopram] (concentration: 25 µM) were 1.06 ± 0.039 and 0.382 ± 0.085.
As for `Cn1c2ncnc-2c(O)n(C)c1=O` [Oxtriphylline] (concentration: 25 µM), the mean cell size in test [1] came to 0.953 ± 0.021. Further, the cell count in test [2] turned out to be 0.761 ± 0.13.
Take `N=C(N)N` [Guanidine·HCl] (concentration: 25 µM): the mean cell size in test [1] was 0.94 ± 0.018. Besides, the cell count in test [2] was 1.02 ± 0.096.
For `CC(=O)S[C@@H]1CC2=CC(=O)CC[C@]2(C)[C@H]2CC[C@@]3(C)[C@@H](CC[C@@]34CCC(=O)O4)[C@H]12` [Spironolactone] (concentration: 25 µM), in that order: 1.01 ± 0.062 and 0.455 ± 0.032.
Taken in the same sequence, the figures for `CCCC1O[C@@H]2C[C@H]3[C@@H]4CCC5=CC(=O)C=C[C@]5(C)[C@H]4[C@@H](O)C[C@]3(C)[C@]2(C(=O)CO)O1` (stereo partly drawn) [Budesonide] (concentration: 25 µM) were 0.945 ± 0.037 and 0.799 ± 0.046.
Taken in the same sequence, the figures for `N=C(N)NC(=O)Cc1c(Cl)cccc1Cl` [Guanfacine·HCl] (concentration: 25 µM) were 0.956 ± 0.059 and 0.695 ± 0.13.
The compound `NS(=O)(=O)c1cc2c(cc1Cl)N=CNS2(=O)=O` [Chlorothiazide] (concentration: 25 µM) displayed a mean cell size in test [1] of 0.926 ± 0.011. The cell count in test [2] turned out to be 1.16 ± 0.082.
As for `CS(=O)(=O)CCNCc1ccc(-c2ccc3ncnc(Nc4ccc(OCc5cccc(F)c5)c(Cl)c4)c3c2)o1` [Lapatinib Ditosylate] (concentration: 25 µM), the mean cell size in test [1] stood at 0.924 ± 0.072. Further, in test [2], the cell count worked out at 0.911 ± 0.14.
For `CCCCN1C[C@H](O)[C@@H](O)[C@H](O)[C@H]1CO` [Miglustat (N-Butyldeoxynojirimycin·HCl)] (concentration: 25 µM), in that order: 0.9757 ± 0.0093 and 0.81 ± 0.045.
For `C[C@@H](O)[C@H]1C(=O)N2C(C(=O)O)=C(S[C@@H]3CN[C@H](CNS(N)(=O)=O)C3)[C@H](C)[C@H]12` [Doripenem] (concentration: 25 µM), in that order: 0.94 ± 0.011 and 0.963 ± 0.12.
For `Nc1c2c(nc3ccccc13)CCCC2` [Tacrine·HCl] (concentration: 25 µM), in that order: 0.9808 ± 0.0065 and 0.854 ± 0.017.

Values taken from the supplement of paper PMC4709259.
